In PubChem BioAssay AID493194 (Broad Institute, 2011):
Results with a measured potency or affinity are listed apart. Results filed as inconclusive are left out. Active and inactive are the calls of the source.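 Rule for the calls: active = a valid curve of falling signal whose half-effect concentration is at most ten times the top tested dose; inconclusive = flat curve at 30 to 70% inhibition, or poor fit; inactive = signal rise, flat within 30%, or potency beyond limit.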

The compounds below were run against Scavenger receptor class B member 1 (Mus musculus) (UniProt Q61009) (assay: mouse SR-BI DiI-HDL uptake blockers – ldlA[mSR-BI] cells, fluorescence, cherry pick, dose response (AID 493194;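 note: CHO cells lacking LDL receptor and overexpressing mouse SR-BI; cellular uptake of fluorescently labeled HDL measured as cell fluorescence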)). Settings: CHO ldlA[mSR-BI] DiI-HDL uptake fluorescence, 3 h; series mostly up to 35 µM.
Scavenger receptor class B member 1 (Mus musculus), sequence (Q61009 whole entry, looked up): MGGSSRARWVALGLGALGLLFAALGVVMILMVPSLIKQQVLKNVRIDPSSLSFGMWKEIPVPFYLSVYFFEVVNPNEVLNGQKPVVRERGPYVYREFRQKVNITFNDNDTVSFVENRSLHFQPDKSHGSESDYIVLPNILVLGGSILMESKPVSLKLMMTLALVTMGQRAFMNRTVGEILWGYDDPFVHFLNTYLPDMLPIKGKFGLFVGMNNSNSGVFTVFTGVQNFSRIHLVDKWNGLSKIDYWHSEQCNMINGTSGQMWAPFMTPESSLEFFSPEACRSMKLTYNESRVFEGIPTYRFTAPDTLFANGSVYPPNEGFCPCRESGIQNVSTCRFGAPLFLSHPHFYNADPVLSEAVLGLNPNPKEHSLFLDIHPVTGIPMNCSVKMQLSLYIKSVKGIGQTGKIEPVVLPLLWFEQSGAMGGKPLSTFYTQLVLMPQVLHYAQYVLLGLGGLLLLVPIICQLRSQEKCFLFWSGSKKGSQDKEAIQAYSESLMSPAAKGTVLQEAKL

outcome, inactive:
Cc1ccc(OCc2cc(C(=O)N3CCCC(O)C3)no2)cn1 (stereo not drawn)
COc1ccc(CCNC(=O)c2ccc3c(c2)N(Cc2ccc(F)cc2)CCS3)c(OC)c1
CC(C)(C)NC(=O)N1CCN(c2ncccc2C(F)(F)F)CC1
CCOC(=O)c1[nH]c2c(c1C)C(=O)CC(c1ccc(F)cc1)C2 (stereo not drawn)
CN(C(=O)c1ccc2c(c1)CCN2S(C)(=O)=O)c1ccccc1
CCOC(=O)C1CCN(C(=O)Cn2cnc3sc(C)c(S(=O)(=O)N4CCC(C)CC4)c3c2=O)CC1
CS(=O)(=O)N1CCc2cc(-c3csc(NC(=O)Cc4ccccc4)n3)ccc21
O=C(NCc1ccccc1Cl)C1CCN(C(=O)c2sccc2-n2cccc2)CC1
C/C=C/COC(=O)c1[nH]c2c(c1C)C(=O)CC(c1ccco1)C2 (stereo not drawn)
N#Cc1ccc(C(=O)N2CCC3CC2c2cc(-c4ccccc4)ccc23)cc1 (stereo not drawn)
Cc1ccc(-c2csc(N3CCN(c4ccc5nc(-c6ccncc6)n(CCN6CCCCC6)c5c4)CC3)n2)cc1
CC1CCCCC1NC(=O)C1CCN(C(=O)c2sccc2-n2cccc2)CC1 (stereo not drawn)
CC(=O)c1c(C)[nH]c(C(=O)Nc2ccc(C)c(S(=O)(=O)Nc3ccc(C)cc3C)c2)c1C
CNC(=O)c1ccc(Nc2nnc(-c3ccc(O)cc3)c3ccccc23)cc1
O=C1NCCOC(=O)[C@H](Cc2ccc(F)cc2)C/C=C\C[C@@H]1CC(=O)N(CCO)Cc1ccccc1
CCOc1ccccc1CNC(=O)C1CCN(C(=O)c2sccc2-n2cccc2)CC1
CC(=O)Nc1ccc(S(=O)(=O)Nc2cc(C)c(-n3nc4ccccc4n3)cc2O)cc1
Cc1nc(NCc2cccnc2)c2c3c(sc2n1)CC(C)CC3 (stereo not drawn)
COCCN(C(=O)COC(=O)c1ccccc1Nc1ccccc1)c1c(N)n(Cc2ccccc2)c(=O)[nH]c1=O
COc1ccc(C2c3sc(=O)[nH]c3SC3C4CCC(C4)C23)cc1OC (stereo not drawn)
COc1ccccc1NC(=O)CN1CCN(CC(=O)Nc2ccc(C)c(F)c2)CC1
O=C(N[C@@H]1C/C=C\C[C@H](CC(=O)N(CCO)Cc2ccccc2)C(=O)NC[C@@H](c2ccccc2)OC1=O)OCC1c2ccccc2-c2ccccc21
CCOC(=O)C(=O)Nc1nc(-c2ccc3c(c2)CCN3C(=O)C2CC2)c(C)s1
O=C(Nc1ccc(-c2nc3ccccc3o2)cc1)c1cc(-n2cnnc2)ccc1Cl
CCC(=O)Nc1ccc(Cl)c(NC(=O)c2cccc(OC)c2)c1
CC(C(=O)NCc1ccccc1)N(Cc1ccccc1Cl)C(=O)c1snc(C(N)=O)c1N (stereo not drawn)
CC(=O)Nc1nc(-c2ccccc2)nc(-c2ccccc2OC(C)=O)n1
Cc1c(C(=O)Nc2cccc(Cl)c2)c2ccccn2c1CCc1ccncc1
CCOc1cc2c3c(c1)C1(C(=O)N3C(C)(C)CC2C)C(C#N)=C(N)N2C(=C1C#N)Nc1ccccc12 (stereo not drawn)
COc1ccc(N2CC(C(=O)NCCc3ccc(Cl)cc3)CC2=O)c(OC)c1 (stereo not drawn)
O=C(O)CC(C(=O)Nc1cccc(C(F)(F)F)c1)C1CCCO1 (stereo not drawn)
Cc1ccc(/C=C/C(=O)Nc2sc3c(c2C#N)CCCC3)o1
COc1ccc2c(c1)CC(C1(O)C(=O)N(C)c3ccccc31)C2=O (stereo not drawn)
COc1ccc([C@H]2/C=C\CN(S(=O)(=O)c3ccc4ccccc4c3)[C@@H](C)C(=O)N2Cc2ccc(F)cc2)cc1
COc1ccc(CCC(=O)Nc2ccc(-c3noc(-c4ccc(OC)c(OC)c4)n3)cc2)cc1
CC(C)OC(=O)c1cccc(C(=O)Nc2cccc(NC(=O)c3cccc(C(=O)OC(C)C)n3)n2)n1
O=C(Nc1ccccc1)C1=C(O)CC(c2ccoc2)CC1=Nc1ccccc1 (stereo not drawn)
Cc1cc(C(=O)COC(=O)c2ccc(Cl)c(S(N)(=O)=O)c2)c(C)n1C1CC1
